High-throughput results: PubChem BioAssay, several laboratories
Lmaj promast – reduces viability of Leishmania major promastigotes; resazurin fluorescence viability; inhibition, % at 10 µM; 200,000 tested, 9% active; in the data active = inhibition above about 50%;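 also: promastigotes grown with compound for 44 hours at 28 °C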
ROMK primary – modulators of human ROMK potassium channel | P48048 | Tet-inducible ROMK, thallium flux fluorescence; actives lie on both sides | B-score at 10 µM | 130,000 tested, 2% active | AID 1918;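 active = signal ratio slope over the read window, or its plate-corrected B-score, at least 3 SD from the plate mean, either direction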;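 also: B-score of the F/F0 ratio slope over 7 to 12 s after thallium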
INS promoter inh – TRM-6 insulin promoter activity inhibition; 130,000 tested, 0.9% active; TRM-6 cells (human fetal islet line), insulin promoter-eGFP reporter, imaging; reporter expression induced with tamoxifen; AID 1273; inhibition, % at 2 µM;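 active = inhibition above the mean plus 3 SD, with well images judged a real hit on visual review, cut at about 60% in these data, passing the limit was not always enough; inconclusive = inhibition over the cutoff but images rejected on review; inactive = inhibition not above the cutoff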
Insulin prom up – MIN6 insulin promoter up-regulation; MIN6 insulin promoter-GFP reporter, high-content imaging; hits give high values; z-score at 5 µM; 190,000 tested, 0.3% active; AID 1625;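 active = z-score above 3 at 5 µM with at least 500 cells counted in the well; inconclusive = wells under 500 cells, flagged as cytotoxic or low count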
WT yeast gro inh – growth inhibition of WT yeast, mitochondrial fusion screen. mitochondrial fusion phenotypic screen, WT strain. AID 1362. inhibition, % at 10 µM. 190,000 tested, 2.1% active; in the data active = inhibition above about 58%; tested in S. cerevisiae
Cl transport mod – KCC2 (human) Cl- transport modulation. Q9H2X9. KCC2 cells, thallium flux FluoZin-2 fluorescence. B-score of Tl+ flux slope (higher = more flux/activation; lower = inhibition) at 10 µM. 190,000 tested, 2.2% active. AID 1456;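 active = thallium flux slope and its plate-corrected score both differing from the plate sample mean at a set confidence after two filtering rounds, in either direction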;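 also: slope of fluorescence scaled to starting intensity during 10 to 20 s after thallium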
The depositor's hits bear a star; i = inactive; ? = inconclusive; / = no result given. Shown are actives, neighbours in structure and some others; about 12% of the full set was active somewhere.

SMILES	Lmaj promast	ROMK primary	INS promoter inh	Insulin prom up	WT yeast gro inh	Cl transport mod
COc1cc2c(C(=O)N3CCN(c4cccc(Cl)c4)CC3)cn(C)c(=O)c2cc1OC	-3	-0.84	-3	-0.08	-14	-0.28
COc1ccc(O)c(/C=N/n2c(-c3ccco3)csc2=Nc2cccnc2)c1	91*	/	30	0.78	24	-0.025
O=C(OCn1ncc(Br)c(Br)c1=O)c1ccc(F)cc1	100*	-3.5*	-186	/	87*	-4.7*
Cc1ccccc1OCCNC(=O)c1ccccc1Sc1ccccc1C#N	13	/	-17	-0.19	12	-3.2
O=[N+]([O-])c1cc(Cl)ccc1N1CCN(c2ccccc2O)CC1	-1	-0.26	-31	-0.23	75*	-0.99
Cc1ccc(NC(=O)CN(C)C2CCCCC2)cc1Br	9	-1	/	-0.54	6	-0.044
CC(C)(C)n1nnnc1C(c1ccc(Cl)cc1)N(Cc1cccnc1)Cc1ccco1 (stereo not drawn)	100*	/	-115	/	68*	-2.2
CCOC(=O)c1sc2nc(C)nc(NCCc3ccccn3)c2c1C	18	-1.1	94*	-0.6	-1	-0.7
O=C(CNC(=O)C1COc2ccccc2O1)N/N=C\c1ccc(Cl)cc1 (stereo not drawn)	/	-2.1	/	-0.4	/	-2.2
CCOC(=O)C1CCCN(CCC(=O)Nc2cc(C)cc(C)c2)C1 (stereo not drawn)	48	-0.43	60	-0.48	2	-1.1
CCN1CCN(C(=O)c2ccc(CSc3ccc(C)cc3)cc2)CC1	100*	-0.86	/	-0.18	36	/
Nc1nc(-c2cccnc2)nn1C(=O)c1ccco1	-2	0.18	-36	0.45	3	-1.3
Cc1cccn2c(=O)c(C=NCc3ccco3)c(Nc3ccc(SC(F)F)cc3)nc12	91*	/	14	-0.31	83*	-0.58
CCOC(=O)N1CCN(CCC(=O)Nc2ccc(Br)c(C)c2)CC1	85*	-2.5	-33	/	-4	-0.76
COc1ccc(CCN2C(=O)C(O)=C(C(=O)c3ccco3)C2c2cccs2)cc1OC (stereo not drawn)	-5	0.54	9	/	-9	-0.2
CC1CC(C)(C)N(C(=O)CSc2ccc(-c3ccc(F)cc3)nn2)c2ccccc21 (stereo not drawn)	7	/	-11	0.34	57	-2.7
OCC1(Cc2ccc(Cl)cc2)CCN(Cc2ccc3nsnc3c2)CC1	88*	-1.6	43	-0.56	44	1.2
c1cnc2ccc(C(c3nnnn3C3CCCC3)N3CCN(c4nc5ccccc5s4)CC3)cc2c1 (stereo not drawn)	89*	/	-20	-1.8	3	-3.3
Cc1ccc(Nc2ccc(-n3ccnc3)nn2)cc1C	32	1.4	/	-0.42	69*	1.1
COc1ccc(-n2c(Cc3cccn3C)nnc2SCC(=O)Nc2ccccc2F)cc1	-5	/	/	/	-6	-1.3
COc1ccc2cc(C#N)c(N3CCN(C(=O)c4ccccc4C)CC3)nc2c1	15	-0.0017	/	0.08	11	-0.62
O=C(NCc1cccc(C(F)(F)F)c1)c1cc(Cl)cc(Cl)c1	0	/	16	/	-15	0.86
OCCNCCCCOc1ccc(OCc2ccccc2)cc1	100*	-1.5	15	0.41	-1	-0.51
COCCNC(=S)N1CCC(c2nc(-c3ccc(F)cc3)no2)CC1	-13	-1.5	25	0.2	-5	-0.77
COc1ccc2cc(C#N)c(NC(C)C)nc2c1	-2	/	86*	0.51	-2	-0.65
SMILES	Lmaj promast	ROMK primary	INS promoter inh	Insulin prom up	WT yeast gro inh	Cl transport mod
Cc1cc(C)c(NC(=O)c2cc3c(nc4sccn43)s2)c(C)c1	1	/	9	/	75*	-0.24
COc1ccc(-c2cc(C#N)nc(N3CCN(C)CC3)n2)cc1	25	-1.1	50	-0.09	40	-0.28
CN(/N=C\c1ccc(O)c(O)c1)c1nc(-c2ccccc2)cc(-c2ccccc2)n1	100*	0.29	-45	?	71*	1.1
COc1ccc(CN2CCCC(C(=O)c3ccc(SC)cc3)C2)cc1Cn1cccn1 (stereo not drawn)	90*	-0.87	/	-1.1	31	/
COc1ccc2c(=O)c3c(=O)n(Cc4ccco4)c(-c4cc(OC)c(OC)c(OC)c4)nc3oc2c1	67*	-0.36	62	/	1	1.5
CCCNC(=S)Nc1ccccc1	/	-0.054	/	-0.1	/	0.27
Clc1ccc(Sc2oc(/C=N/n3cnnc3)cc2Br)cc1	71*	-2.4	/	0.39	19	-0.012
CCN(CC)S(=O)(=O)c1cccc2cc(C(=O)O)c(O)cc12	-11	0.0014	/	/	9	-0.12
CCc1cc(=O)oc2c(C)c(O)c(CN(C)C)cc12	6	0.15	36	0.47	4	/
O=C(CN1CCN(c2ccccc2F)CC1)Nc1ccc2c(c1)CCC2	64*	-1	-43	-0.06	3	-0.63
O=C(CN1CCN(c2cccc(C(F)(F)F)c2)CC1)Nc1cccc(C(F)(F)F)c1	-2	-1.5	14	-0.01	9	/
Cc1ccc(S(=O)(=O)N(c2nc(N(C)C)nc(N(C)C)n2)n2cnnc2)cc1	-6	/	/	-0.1	14	0.63
O=C1C2=C(Nc3ccccc3SC2c2ccco2)c2ccccc21 (stereo not drawn)	99*	/	/	0.85	46	-2.2
CN1CCN(NS(=O)(=O)c2ccc(Cl)s2)CC1	55*	-0.63	11	-0.1	-25	0.19
COc1ccc(-c2csc(NC(=O)c3ccc(S(=O)(=O)N4CCc5ccccc5C4)cc3)n2)c(OC)c1	90*	1	19	-2.4	-14	-0.34
COC(=O)c1ccc(CN2CCCC(CCC(=O)NCc3ccc(C)o3)C2)cc1 (stereo not drawn)	77*	0.87	/	/	-11	0.82
O=S(=O)(Cc1ccccc1Cl)c1ncn[nH]1	/	-0.68	/	0.06	/	-0.99
Fc1ccc(Nc2nc(-c3ccncc3)cs2)cc1	12	-1	-13	-1.6	4	-0.62
CCOC(=O)C1CCN(C(=O)CSc2n[nH]c(=O)[nH]c2=O)CC1	-8	0.79	81*	0.3	3	/
CCOC(=O)Cn1c(=NC(=O)c2ccc([N+](=O)[O-])s2)sc2ccccc21	80*	-0.03	-24	-0.51	65*	0.49
Cc1nc(C)c(-c2ccn(S(=O)(=O)c3ccc(Cl)cc3)n2)o1	/	/	/	-0.1	/	/
O=C(NCCCn1ccnc1)C(=O)NCC1OCCCN1S(=O)(=O)c1ccc(Cl)cc1 (stereo not drawn)	51*	0.37	7	0.19	-8	-0.26
Cc1cc(C)c(NS(=O)(=O)c2ccc(Cl)c(C(=O)O)c2)c(C)c1	-3	0.04	17	-0.22	-2	-1.4
O=C(NCCN1CCOCC1)c1ccc(CSc2nc3ccncc3n2Cc2ccc(F)cc2)cc1	-2	0.4	/	/	8	-0.25
CCN(CC)S(=O)(=O)c1ccc(C(=O)Nc2cc(C)cc(C)c2)cc1	9	/	19	-0.18	-11	-0.24
CC(C)CC(=O)NC(=S)Nc1ccc(S(=O)(=O)Nc2nccs2)cc1	55*	1	-12	-0.08	-11	0.28
COc1cccc2[nH]c3c(N4CC(C)CC(C)C4)ncnc3c12 (stereo not drawn)	100*	/	-11	-1.4	34	/
